# Assay results as given in PubChem BioAssay (NCATS).
# Records with an inconclusive call do not appear. Activity calls are given as the source filed them. Unless noted, calls follow the shape of the dose curve; as a rule, active = well fitted curve in the direction sought with a large enough effect; inconclusive = small, poorly fitted or top-dose-only effect, or another doubt; inactive = no such curve, though single readings can be large; an effect the other way counts as inactive or inconclusive.
# Legend:
# [1] = biological target: Cytochrome P450 1A2 (Homo sapiens) (UniProt P05177); experiment: p450-cyp1a2 (AID 410; calls by dose curve; also: potency is read from the fitted curve at half-maximal effect)
# Summary of the method: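 Read-out is luminescence from luciferin produced by CYP1A2 demethylation of Luciferin-ME (100uM, at Km). Detection reagent stopped the 60 min NADPH-dependent reaction; signals were normalized to 57 uM furafylline.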
# [2] = biological target: Glucocorticoid receptor (Homo sapiens) (UniProt P04150); experiment: GR-GFP Redistribution (AID 450;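 active = compounds whose dose series gives a full or clear partial fitted curve of increased nuclear translocation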; also: potency is read from the fitted curve at half-maximal effect); conditions: U2OS GR-GFP nuclear translocation, laser cytometry, 2 h
# [3] = biological target: Glucocorticoid receptor (Homo sapiens) (UniProt P04150); experiment: GR-EFC Redistribution (AID 451; calls by dose curve; also: potency is read from the fitted curve at half-maximal effect); conditions: CHO-K1 GR-EFC translocation, beta-gal luminescence, 2 h
# Summary of the method: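 CHO-K1 cells expressing nuclear EA and GR-ED fragments of b-gal; compounds titrated up to 46 uM final, 2 h at 37 C. GR nuclear translocation read as complemented b-gal luminescence after 1 h RT detection.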
# [4] = biological target: Mitogen-activated protein kinase 10 (Mus musculus) (UniProt Q61831); experiment: JNK3 AlphaScreen Assay (AID 530; active = well fitted curve in either direction with a large enough effect, not every such curve was filed as active;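 also: kinase came from lysate of stimulated human HepG2 cells; signal reports phosphorylation of biotinylated GST-cJun 1-79 at Ser73 with 10 µM ATP; % is scaled to controls: 0 for no effect and ±100 for the full control effect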)
# Summary of the method: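 HepG2 lysate (IL-1b/TNFa pre-activated) + biotin-GST-cJun 1-79 + anti-pSer73 cJun; cpd titration, 15 min RT; ATP 10 uM start; Tris pH 7.6, MgCl2, DTT, vanadate; beads in EDTA buffer; AlphaScreen.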
# [5] = biological target: 3',5'-cyclic-AMP phosphodiesterase 4B (Homo sapiens) (UniProt Q07343); experiment: qHTS Assay for Inhibitors of PDE-IV (AID 607; active = well fitted activation curve with a large enough effect in the main read-out, with a control signal flat, not every such curve was filed as active; also: % of control where 0% means no effect)
# Summary of the method: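 The readout is membrane depolarisation from a cAMP-sensing CNG channel, detected with a potential dye at ex 535/em 590. Cells were HEK293-derived (endogenous PDE-IV) at 1000 cells/well, titrated up to 22.9 uM final.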
# [6] = biological target: Cytochrome P450 3A4 (Homo sapiens) (UniProt P08684); experiment: qHTS Assay for Activators of Cytochrome P450 3A4 (AID 885); also: nearly all actives have a fitted effect of over 65% in size
# Summary of the method: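 Activators are scored by enhanced luminescence from CYP3A4 conversion of luciferin-PPXE (25uM, equal to KM) to luciferin, after 60 min at RT with an NADPH-regenerating system.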
# [7] = qHTS Assay for Identification of Small Molecule Agonists for Hypoxia Response Element Signaling Pathway (AID 914; active = well fitted activation curve with a large enough effect in the signal ratio, with a control signal flat, not every such curve was filed as active; the % refers to the signal ratio; also: potency is read from the fitted curve at half-maximal effect); conditions: ME-180 HRE-bla reporter, beta-lactamase ratio, CoCl2, 17 h; activation: stronger effect = higher value
# Summary of the method: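 In Opti-MEM containing 0.5% dialyzed FBS and 10 mM HEPES, ME-180 HRE-bla cells received a compound titration and EC50 CoCl2. They were incubated 17 hours, then CCF4-loaded 2.5 hours at room temperature before ratio reading.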
# [8] = qHTS Assay for Lipid Storage Modulators (AID 1519; calls by dose curve); conditions: Drosophila S3 cells, BODIPY lipid droplet/cell ratio, laser cytometry, cells loaded with oleic acid; for activity change, negative = inhibition: at 57.5 µM (top of the series)
# Summary of the method: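 Cells seeded at 5,000 per well were treated with compounds over a concentration series and loaded with oleic acid (400 uM, as added). Lipid droplet fluorescence (488 nm excitation, 500-530 nm channel) was read by laser-scanning cytometry and normalized to 20 uM Triacsin C.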
# [9] = biological target: Dual specificity protein kinase CLK4 (Homo sapiens) (UniProt Q9HAZ1); experiment: qHTS Assay for Inhibitors of CDC-like Kinase 4 (Kinase-Glo Assay) (AID 1770); also: nearly all actives have a fitted effect of over 65% in size; also: potency is read from the fitted curve at half-maximal effect
# Summary of the method: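 Luminescent ATP-depletion read-out (Kinase-Glo) after 4.5 h room-temperature reaction of Clk4 (25 nM final) with RS peptide (100 uM) and ATP (1 uM), pH 7.5 Tris buffer with MgCl2 and DTT.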
# [10] = biological target: Dual specificity protein kinase CLK4 (Homo sapiens) (UniProt Q9HAZ1); experiment: qHTS Assay for Inhibitors of CDC-like Kinase 4 (ADP-Glo Assay) (AID 1771); also: nearly all actives have a fitted effect of over 70% in size; also: potency is read from the fitted curve at half-maximal effect
# Summary of the method: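 In this ADP-Glo format, 1 uM ATP and 100 uM RS peptide served as substrates for 25 nM Clk4 in Mg2+/EGTA/DTT/Triton buffer; reactions ran 1 hr at room temperature before luminescent ADP quantification.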
# [11] = biological target: Dual specificity protein kinase CLK4 (Homo sapiens) (UniProt Q9HAZ1); experiment: qHTS Assay for Inhibitors of CDC-like Kinase 4 (ADP-FP Assay) (AID 1795); also: nearly all actives have a fitted effect of over 60% in size; also: potency is read from the fitted curve at half-maximal effect
# Summary of the method: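 Kinase activity was measured as ADP production using Transcreener orange tracer (4 nM) and ADP antibody (1 ug/mL) fluorescence polarization, with ADP calculated from a calibration curve. The 1 h reaction contained 6.25 nM Clk4, 1 uM ATP and 100 uM RS peptide at pH 7.5 with Mg2+.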
# [12] = biological target: Ubiquitin carboxyl-terminal hydrolase 1 (Homo sapiens) (UniProt O94782); experiment: Inhibitors of USP1/UAF1: Pilot qHTS (AID 504865);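 also: rhodamine fluorescence freed from ubiquitin-rhodamine substrate followed over time; top concentration of the series differs between compounds; % is scaled to controls: 0 for no effect and ±100 for the full control effect; nearly all actives have a fitted effect of over 35% in size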
# Summary of the method: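 Deubiquitinase activity followed as kinetic rhodamine fluorescence release from 150 nM Ub-Rho. 1 nM USP1/UAF1 with compound, after 15 min room-temperature preincubation, in HEPES pH 7.8 buffer containing TCEP, EDTA, BSA and Tween-20.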
# [13] = Primary qHTS for small molecule stabilizers of the endoplasmic reticulum resident proteome: Secreted ER Calcium Modulated Protein (SERCaMP) assay (AID 1508630); also: % is scaled to controls: 0 for no effect and ±100 for the full control effect
# Summary of the method: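 The SH-SY5Y reporter protocol was run at 3 concentrations up to 38.3 uM (primary) or 11 concentrations (follow-up): 16 h compound, 100 nM thapsigargin for 4 h, then extracellular luciferase luminescence.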
# [14] = AP1 Signaling Pathway (AID 357; active = well fitted curve in either direction with a large enough effect, not every such curve was filed as active;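 also: ME-180 reporter cells stimulated with EGF at its EC50 level; % is scaled to controls: 0 for no effect and ±100 for the full control effect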); conditions: ME-180 AP-1-bla reporter, EGF-induced, beta-lactamase ratio, 5 h; at 7.69 µM (top of the series) unless noted
# Summary of the method: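 Read-out was the 460nm/530nm emission ratio (excitation 405nm) after CCF4 loading for 2.5 hours at room temperature. Cells carried an AP-1-driven beta-lactamase reporter, were stimulated with EC50 EGF plus compound for 5 hours, and AC50 values came from titrations.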
# [15] = NFAT Signaling Pathway (AID 444; active = well fitted curve in either direction with a large enough effect, not every such curve was filed as active;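 also: carbachol stimulus at about its EC50 of 1 µM final; % is scaled to controls: 0 for no effect and ±100 for the full control effect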); conditions: Jurkat NFAT-bla M1, carbachol, beta-lactamase ratio, 5 h; at 7.69 µM (top of the series) unless noted
# Summary of the method: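 Jurkat cells with NFAT-driven β-lactamase reporter and co-expressed M1 receptor, stimulated with carbachol (final 1 uM, ~EC50), compound titration, 5 h at 37 °C. CCF4 loaded 1 h at RT; 460/530 nm ratio gave %activity and AC50.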
# [16] = Stat Signaling Pathway (AID 446; active = well fitted curve in either direction with a large enough effect, not every such curve was filed as active); conditions: ME-180 (cervical carcinoma) SIE beta-lactamase reporter, IL-6 stimulated, 5 h; at 7.69 µM (top of the series) unless noted
# Summary of the method: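 Emission at 460 and 530 nm (excitation 405 nm) reports SIE-controlled beta-lactamase in ME-180 cells. Cells received compound with 40 pM IL-6 for 5 hrs at 37 C; data scaled between 300 pM IL-6 and 125 nM JAK-inhibitor controls.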
# [17] = biological target: Cytochrome P450 3A4 (Homo sapiens) (UniProt P08684); experiment: qHTS Assay for Inhibitors and Substrates of Cytochrome P450 3A4 (AID 884); also: potency is read from the fitted curve at half-maximal effect; nearly all actives have a fitted effect of over 50% in size
# Summary of the method: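 Luminescent readout of luciferin produced by CYP3A4 (20 nM) dealkylation of Luciferin-PPXE, 25 uM (its KM). NADPH-driven reaction ran 60 min at RT after 10 min compound preincubation; data scaled to 57 uM ketoconazole as 100% inhibition.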
# [18] = measured here: cell count channel max response
# [19] = measured here: lipid channel max response
# Sequence of Ubiquitin carboxyl-terminal hydrolase 1 (Homo sapiens) (O94782 whole entry, looked up): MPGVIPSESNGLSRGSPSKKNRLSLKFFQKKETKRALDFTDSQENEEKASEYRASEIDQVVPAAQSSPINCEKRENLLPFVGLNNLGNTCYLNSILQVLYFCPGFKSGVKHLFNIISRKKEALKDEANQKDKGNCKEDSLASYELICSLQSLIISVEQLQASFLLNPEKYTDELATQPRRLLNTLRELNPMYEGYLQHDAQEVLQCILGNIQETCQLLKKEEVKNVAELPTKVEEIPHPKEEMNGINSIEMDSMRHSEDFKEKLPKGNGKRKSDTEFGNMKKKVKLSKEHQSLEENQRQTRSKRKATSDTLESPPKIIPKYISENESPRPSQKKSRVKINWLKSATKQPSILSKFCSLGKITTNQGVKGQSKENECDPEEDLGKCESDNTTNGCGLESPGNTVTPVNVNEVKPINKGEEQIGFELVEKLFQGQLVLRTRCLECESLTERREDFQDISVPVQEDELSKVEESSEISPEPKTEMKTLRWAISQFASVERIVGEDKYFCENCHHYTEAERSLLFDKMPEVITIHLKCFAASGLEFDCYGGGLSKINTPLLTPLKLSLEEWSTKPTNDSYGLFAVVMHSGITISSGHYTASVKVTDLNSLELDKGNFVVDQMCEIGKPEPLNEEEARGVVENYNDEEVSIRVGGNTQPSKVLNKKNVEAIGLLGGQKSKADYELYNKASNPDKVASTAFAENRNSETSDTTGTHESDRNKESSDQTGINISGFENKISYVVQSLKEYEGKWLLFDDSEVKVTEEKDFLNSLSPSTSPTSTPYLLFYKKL
# Sequence of Cytochrome P450 1A2 (Homo sapiens) (P05177 whole entry, looked up): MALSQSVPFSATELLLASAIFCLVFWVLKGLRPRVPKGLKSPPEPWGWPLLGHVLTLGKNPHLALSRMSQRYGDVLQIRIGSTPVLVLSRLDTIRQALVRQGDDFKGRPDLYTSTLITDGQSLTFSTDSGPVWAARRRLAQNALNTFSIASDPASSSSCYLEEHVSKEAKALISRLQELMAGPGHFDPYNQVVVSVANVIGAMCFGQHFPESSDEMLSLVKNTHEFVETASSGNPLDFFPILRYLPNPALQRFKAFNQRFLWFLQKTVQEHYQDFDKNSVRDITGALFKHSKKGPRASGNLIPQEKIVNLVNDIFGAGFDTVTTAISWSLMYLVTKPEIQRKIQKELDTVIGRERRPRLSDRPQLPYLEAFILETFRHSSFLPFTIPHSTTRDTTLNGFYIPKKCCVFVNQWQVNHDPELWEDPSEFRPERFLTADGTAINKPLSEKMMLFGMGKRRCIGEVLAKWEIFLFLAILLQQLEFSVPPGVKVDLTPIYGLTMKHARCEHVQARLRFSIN
# Sequence of 3',5'-cyclic-AMP phosphodiesterase 4B (Homo sapiens) (Q07343 whole entry, looked up): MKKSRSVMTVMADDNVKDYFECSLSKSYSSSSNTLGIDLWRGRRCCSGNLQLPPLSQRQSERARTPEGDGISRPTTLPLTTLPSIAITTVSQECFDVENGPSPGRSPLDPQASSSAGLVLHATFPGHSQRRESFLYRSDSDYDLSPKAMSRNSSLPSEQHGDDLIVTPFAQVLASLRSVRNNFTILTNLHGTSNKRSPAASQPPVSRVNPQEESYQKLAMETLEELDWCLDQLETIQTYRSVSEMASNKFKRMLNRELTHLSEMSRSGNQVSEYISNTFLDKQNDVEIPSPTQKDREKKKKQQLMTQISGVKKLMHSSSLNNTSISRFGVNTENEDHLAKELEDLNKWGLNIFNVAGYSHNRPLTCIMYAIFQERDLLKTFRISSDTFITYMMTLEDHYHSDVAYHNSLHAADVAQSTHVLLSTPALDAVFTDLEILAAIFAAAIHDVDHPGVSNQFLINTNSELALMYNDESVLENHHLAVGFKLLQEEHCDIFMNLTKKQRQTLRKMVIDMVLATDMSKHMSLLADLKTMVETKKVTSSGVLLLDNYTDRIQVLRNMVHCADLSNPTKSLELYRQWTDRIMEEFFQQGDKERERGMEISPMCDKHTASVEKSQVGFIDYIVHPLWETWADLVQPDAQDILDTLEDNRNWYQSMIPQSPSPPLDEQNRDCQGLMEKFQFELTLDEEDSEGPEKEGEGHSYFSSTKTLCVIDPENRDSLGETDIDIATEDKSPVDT
# Sequence of Cytochrome P450 3A4 (Homo sapiens) (P08684 whole entry, looked up): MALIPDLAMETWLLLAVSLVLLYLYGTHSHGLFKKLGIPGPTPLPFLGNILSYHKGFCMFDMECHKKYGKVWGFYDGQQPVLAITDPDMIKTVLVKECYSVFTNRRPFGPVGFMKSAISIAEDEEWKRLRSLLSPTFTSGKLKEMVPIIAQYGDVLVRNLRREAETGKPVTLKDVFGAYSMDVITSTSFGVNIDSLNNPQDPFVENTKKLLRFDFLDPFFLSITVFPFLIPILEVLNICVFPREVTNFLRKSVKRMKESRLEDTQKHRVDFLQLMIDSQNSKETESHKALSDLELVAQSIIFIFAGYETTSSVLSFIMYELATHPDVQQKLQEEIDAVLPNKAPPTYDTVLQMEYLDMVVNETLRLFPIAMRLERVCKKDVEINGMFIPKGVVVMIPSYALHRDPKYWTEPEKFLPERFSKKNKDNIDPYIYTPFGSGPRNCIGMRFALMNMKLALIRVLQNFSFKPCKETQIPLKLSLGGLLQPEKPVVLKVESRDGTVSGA
# Sequence of Glucocorticoid receptor (Homo sapiens) (P04150 whole entry, looked up, the tested form may be a part): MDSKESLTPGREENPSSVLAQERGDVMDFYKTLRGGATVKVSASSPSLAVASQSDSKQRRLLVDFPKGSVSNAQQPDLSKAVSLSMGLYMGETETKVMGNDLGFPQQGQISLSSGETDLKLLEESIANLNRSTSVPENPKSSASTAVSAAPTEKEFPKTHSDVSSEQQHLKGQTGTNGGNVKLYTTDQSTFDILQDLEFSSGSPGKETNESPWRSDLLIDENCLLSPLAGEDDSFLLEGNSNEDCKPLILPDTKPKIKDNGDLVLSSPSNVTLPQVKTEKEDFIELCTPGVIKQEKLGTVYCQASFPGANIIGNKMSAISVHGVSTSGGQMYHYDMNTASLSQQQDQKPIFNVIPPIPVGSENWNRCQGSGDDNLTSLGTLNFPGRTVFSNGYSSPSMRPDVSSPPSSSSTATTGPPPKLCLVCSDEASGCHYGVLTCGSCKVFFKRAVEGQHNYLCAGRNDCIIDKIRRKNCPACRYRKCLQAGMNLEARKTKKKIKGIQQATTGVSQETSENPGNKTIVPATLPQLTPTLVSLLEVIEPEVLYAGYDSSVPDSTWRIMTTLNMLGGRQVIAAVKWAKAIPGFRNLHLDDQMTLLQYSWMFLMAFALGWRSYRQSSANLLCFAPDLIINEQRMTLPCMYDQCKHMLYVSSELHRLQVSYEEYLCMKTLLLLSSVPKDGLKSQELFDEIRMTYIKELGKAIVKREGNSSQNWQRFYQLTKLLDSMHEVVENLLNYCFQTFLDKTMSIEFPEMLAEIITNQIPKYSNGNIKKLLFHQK
# Sequence of Dual specificity protein kinase CLK4 (Homo sapiens) (Q9HAZ1 whole entry, looked up): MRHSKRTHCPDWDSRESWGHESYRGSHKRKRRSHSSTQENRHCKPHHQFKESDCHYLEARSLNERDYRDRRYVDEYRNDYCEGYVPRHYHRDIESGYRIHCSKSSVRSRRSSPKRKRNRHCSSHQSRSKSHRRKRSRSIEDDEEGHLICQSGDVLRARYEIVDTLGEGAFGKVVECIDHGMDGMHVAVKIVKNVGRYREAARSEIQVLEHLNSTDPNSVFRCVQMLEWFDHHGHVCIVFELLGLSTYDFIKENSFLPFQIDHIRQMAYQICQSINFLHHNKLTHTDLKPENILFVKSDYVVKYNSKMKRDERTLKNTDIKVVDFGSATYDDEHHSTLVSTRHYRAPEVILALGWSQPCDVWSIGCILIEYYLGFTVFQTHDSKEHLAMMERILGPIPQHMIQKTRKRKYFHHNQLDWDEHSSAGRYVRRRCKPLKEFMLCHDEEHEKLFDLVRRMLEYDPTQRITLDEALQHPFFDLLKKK
Compound,Potency [1],Potency [2],Potency [3],outcome [4],Potency [5],Potency [6],Potency [7],"activity change, negative = inhibition [8]","max response [8, 18] [%]","max response [8, 19] [%]",Potency [9],Potency [10],Potency [11],Potency [12],Potency [13],"activity change, negative = inhibition [14]","activity change, negative = inhibition [15]","activity, negative = inhibition [16]",Potency [17]
CCNc1ncc2nc(-c3cccs3)c(=O)n(C)c2n1,1.58 µM (active),> 9.22 µM (inactive),> 46 µM (inactive),inactive,inactive,inactive,3.16 µM (active),-12.5% (inactive),3.66,-11.1,inactive,inactive,inactive,inactive,inactive,–,–,–,–
O=c1cnc2cnc(Oc3cccc(Cl)c3)nc2n1C[C@H]1CCCO1,5.01 µM (active),> 9.22 µM (inactive),> 46 µM (inactive),inactive,inactive,–,–,5.57% (inactive),22.7,29.8,inactive,inactive,inactive,inactive,inactive,-1.71% (inactive),1.72% (inactive),–,–
COCCNc1ncnc2ccc(-c3cccc(NS(C)(=O)=O)c3)cc12,0.794 µM (active),> 46 µM (inactive),> 46 µM (inactive),inactive,inactive,inactive,–,1.59% (inactive),-7.37,-7.54,12.6 µM (active),8.91 µM (active),11.2 µM (active),inactive,inactive,-19.3% (inactive),–,-4.92% (inactive),–
O=c1c(-c2ccc(F)cc2)nc2cnc(Oc3ccccc3)nc2n1C1CC1,–,> 9.22 µM (inactive),> 46 µM (inactive),inactive,inactive,–,–,0.468% (inactive),0.149,-1.57,inactive,inactive,inactive,inactive,inactive,2.54% (inactive),5.2% (inactive),-10.8% (inactive),–
COCCn1c(=O)c(C)nc2cnc(N(C)C)nc21,3.98 µM (active),> 9.22 µM (inactive),> 46 µM (inactive),inactive,inactive,–,–,4.96% (inactive),17.2,22.8,inactive,inactive,inactive,–,inactive,3.65% (inactive),13.3% (inactive),-5.78% (inactive),–
c1cncc(CNc2ncncc2-c2cccnc2)c1,5.01 µM (active),> 46 µM (inactive),> 46 µM (inactive),inactive,inactive,inactive,–,2.51% (inactive),25.3,26.2,inactive,inactive,inactive,–,inactive,3.11% (inactive),1.94% (inactive),12.2% (inactive),2 µM (active)
